TRPV1 ag: human TRPV1 agonism | Q8NER1 | TRPV1-expressing cells, Fluo-8 calcium influx, agonist mode | activation, % at 8.33 µM | hit rate 0.19% among 320,000 | AID 540275; in the data active means activation above about 80%; inconclusive means between about 30% and that limit; further: 0% is about no effect
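Cells expressing TRPV1 were dye-loaded with Fluo-8 and read kinetically: 10 s baseline, 3 min after compound (agonist portion), then 2 min after EC20 capsaicin (allosteric enhancer portion). Calcium-bound dye fluorescence at 480/520 nm.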
D1 ag: activates the human D1 dopamine receptor; hit rate 1% among 360,000; activation, % at 2 µM; HEK293 T-REx D1 cells, calcium flux, agonist mode; P21728; in the data active means activation above about 30%; further: 0% is about no effect
Target sequence (P21728 whole entry, looked up): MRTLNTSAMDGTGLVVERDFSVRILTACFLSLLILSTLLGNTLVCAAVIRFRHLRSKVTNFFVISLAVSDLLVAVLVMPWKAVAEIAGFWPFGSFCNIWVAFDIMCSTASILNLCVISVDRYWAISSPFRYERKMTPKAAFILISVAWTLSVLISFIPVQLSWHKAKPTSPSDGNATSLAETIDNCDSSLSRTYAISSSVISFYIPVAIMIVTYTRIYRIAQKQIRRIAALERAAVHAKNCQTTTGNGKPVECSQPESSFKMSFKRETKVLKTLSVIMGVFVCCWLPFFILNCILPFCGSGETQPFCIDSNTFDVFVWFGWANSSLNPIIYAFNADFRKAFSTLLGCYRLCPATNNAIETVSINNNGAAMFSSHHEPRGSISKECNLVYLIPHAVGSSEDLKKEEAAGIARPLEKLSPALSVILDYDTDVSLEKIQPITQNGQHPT
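Inducible HEK293 T-REx D1 cells, force-coupled to calcium signalling, were plated at 4000 cells/well with tetracycline and held overnight at 30 C. After no-wash calcium dye loading, compound-evoked calcium rise over 180 s flagged agonists.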
D1 antagonist: blocks dopamine activation of the human D1 receptor. P21728. HEK293 TREx D1 cells, calcium flux, dopamine EC80; active compounds read low. activity change, negative = inhibition, % at 10 µM. hit rate 3.2% among 360,000. AID 504652; in the data active means activity change below about -30%; further: on the % scale 0 is the no-effect control and ±100 the full control effect
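Compound effects on dopamine-evoked calcium signalling were measured in tetracycline-induced HEK293 Trex D1 cells. Dopamine at EC80 followed a 180 s compound pre-read, and fluorescence was tracked kinetically for 180 s more.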
TRPV1 potentiator: human TRPV1 potentiation; Q8NER1; TRPV1-expressing cells, Fluo-8 calcium influx, capsaicin EC20 potentiation; potentiation, % at 8.33 µM; hit rate 0.02% among 320,000; in the data active means potentiation above about 80%; inconclusive means between about 30% and that limit; further: 0% is about no effect
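TRPV1-expressing cells were cultured overnight at 35.5C and loaded with Fluo-8 calcium dye for 40 to 90 min at room temperature. After a 10 s baseline, compound was added and calcium influx was read kinetically for 3 min (ex 480/em 520 nm).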
D1 PAM: human D1 dopamine receptor positive modulation; potentiation, % at 10 µM; hit rate 0.036% among 360,000; HEK293 TREx D1 cells, calcium flux, dopamine EC20 potentiation; P21728; in the data active means potentiation above about 30%; further: 0% is about no effect
An asterisk follows results filed as active; ? = inconclusive; nt = not tested or not shown. Rows were chosen to be rich in hits. Some 4.2% of all compounds tested hit in one or more screens of this group.

SMILES | TRPV1 ag | D1 ag | D1 antagonist | TRPV1 potentiator | D1 PAM
COc1ccc2c(C)c(CCC(=O)NCc3ccc(Cl)cc3)c(=O)oc2c1C | nt | 4 | -13 | nt | -2
Cc1nc2nc(NC(=O)c3ccc(Cl)cc3)[nH]n2c(=O)c1Cc1ccccc1 | nt | 3 | -7 | nt | 2
Cc1cnc(CNC(=O)c2ccc(OC3CCN(C(=O)C4CC4)CC3)cc2)cn1 | -2 | 2 | 0 | 5 | 5
COc1ccccc1NS(=O)(=O)c1ccc(-c2cnc(C3CC3)o2)cc1 | 1 | 10 | -25 | ? | -2
COc1cc2c(cc1OC)C(c1ccccc1)N(C(=O)C(C)(C)C)CC2 (stereo not given) | 2 | -1 | 1 | -14 | 4
Cc1ccc(Oc2c(C(F)(F)F)oc3c(CN4CCC(C)CC4)c(O)ccc3c2=O)cc1 | nt | -1 | -7 | nt | 3
Cc1c(C(=O)NCCc2ccc(Cl)cc2)sc2nc3n(c(=O)c12)CCCC3 | nt | 99* | -2 | nt | 0
CCOc1ccc2cc(-c3nnc(Nc4ccccc4F)s3)c(=O)oc2c1 | nt | 6 | 6 | nt | 3
CCCCc1ccc(C2C(C#N)=C(N)SC(N)=C2C#N)s1 | 3 | 63* | -67* | -8 | -9
OC(CCCN1CCC(O)(c2ccc(Cl)cc2)CC1)c1ccc(F)cc1 (stereo not given) | 4 | 32* | -37* | -1 | -3
CN(C(=O)CC1C(=O)NCCN1Cc1ccoc1)C1CCOCC1 (stereo not given) | -1 | 1 | 8 | 15 | 2
O=S(=O)(c1ccccc1)n1nc(-c2ccco2)nc1NCc1ccccc1 | nt | 5 | -4 | nt | 1
CN(C)CCNc1oc(COc2ccc(-c3ccccc3)cc2)nc1C#N | 4 | 40* | -8 | -7 | -3
CN1CCN(S(=O)(=O)c2cccc(C(=O)N(C)CC(=O)Nc3ccc(F)c(F)c3F)c2)CC1 | 1 | 179* | 11 | 10 | -9
Clc1cccc(/C=N/N2CCN(Cc3ccccc3)CC2)c1 | 0 | 5 | -33* | -2 | -3
COc1ccccc1NC(=O)Cn1c(=O)n(-c2cccc(C)c2)c(=O)c2c1c1cc(C)ccc1n2C | nt | 0 | -1 | nt | -2
Cc1ccc(C)c(C(=O)COC(=O)CCN2C(=O)C3C4CCC(C4)C3C2=O)c1 (stereo not given) | 2 | 2 | -45* | 7 | -7
CC(=O)c1nn(-c2ccc(OC(F)(F)F)cc2)nc1Nc1ccc(C)cc1 | nt | 1 | -4 | nt | 4
CCC(NC(=O)c1ccc2nc(Cc3ccc(OC)cc3)oc2c1)c1ccncc1 (stereo not given) | 26 | 21 | -41* | -13 | -8
CCOc1ccc(CN(C(=O)c2cccs2)C2CCS(=O)(=O)C2)cc1 (stereo not given) | -1 | 2 | -43* | -11 | -8
COc1cc(CNC2CCC(C)C2)cc(OC)c1 (stereo not given) | -1 | 1 | -48* | 10 | 0
O=C(CSc1n[nH]c(-c2ccccc2Cl)n1)NCCc1ccccc1 | nt | 0 | 4 | nt | 1
FC(F)(F)c1nnc(Nc2ccc(Cl)cc2)s1 | ? | 12 | -30* | -25 | -5
COc1ccccc1NC(=O)CC(=O)Nc1ccccc1OC | -2 | 3 | 11 | 17 | -3
O=C(C1CCCO1)N1N=C(c2ccc(Br)cc2)CC1c1ccco1 (stereo not given) | -4 | 2 | -71* | 10 | -4
SMILES | TRPV1 ag | D1 ag | D1 antagonist | TRPV1 potentiator | D1 PAM
COc1ccc(CCNC(=O)CCCn2c(=O)c3ccccc3n(Cc3ccccc3C#N)c2=O)cc1OC | nt | 1 | 9 | nt | 0
CCOCCCNc1nc2c(C)cccn2c(=O)c1/C=C1\SC(=S)N(C(C)CC)C1=O (stereo not given) | 15 | 114* | -7 | 22 | 0
Nc1ccc(-c2nc3ncccc3o2)cc1 | -7 | -1 | -34* | 7 | -6
CCN(CC)c1cc(C)c2cc(NC(=O)/C=C/c3ccccc3Cl)ccc2n1 | nt | 1 | 8 | nt | -1
Cc1c(Cl)cccc1NC(=O)Cn1cc(C(=O)C2CCCCC2)c2ccccc21 | nt | 3 | -3 | nt | -1
O=C(c1ccc(N2CCCCC2)c([N+](=O)[O-])c1)N1CCN(c2ccccn2)CC1 | 19 | -2 | -26 | -4 | -3
C=Cc1ccc(Cn2c(=O)cc(C)c3c(C)nn(C)c32)cc1 | nt | 51* | -29 | nt | 7
CC(C)Nc1nc(Oc2ccc(Cl)cc2Cl)cc(C(F)(F)F)n1 | 12 | 10 | 2 | -19 | 2
O=C(Cn1c(=O)oc2cc(S(=O)(=O)N3CCCCCC3)ccc21)Nc1ccc(F)cc1F | nt | -1 | -25 | nt | -3
Cc1cccc(C(=O)N2CCc3cc(CNC(=O)CCc4ccccc4)ccc32)c1 | nt | 5 | -5 | nt | -2
CN(C(=O)CSc1nnc(-c2ccco2)n1Cc1ccccc1)C1CCS(=O)(=O)C1 (stereo not given) | -3 | 1 | -37* | -9 | 11
O=C(COC(=O)Cc1ccccc1F)Nc1ccc(SC(F)F)cc1 | ? | 8 | -35* | -10 | -7
Cc1oncc1C(=O)Nc1ccc(C(F)(F)F)cc1 | ? | 5 | -67* | -9 | -5
COc1cccc2sc(Nc3nnc(-c4cccs4)o3)nc12 | 0 | 2 | -46* | 22 | -4
CN(C)S(=O)(=O)N1CCC(n2nccc2NC(=O)CCCc2ccccc2)CC1 | 6 | 0 | 6 | 0 | 1
CC(C)(C)C(=O)C1=C(O)C(=O)N(Cc2ccccc2)C1c1ccccc1F (stereo not given) | -3 | 54* | -13 | ? | -6
CNC(=O)Nc1cccc(C(F)(F)F)c1 | -3 | 3 | 12 | ? | -2
CCc1nnc2n1N(C(C)=O)C(c1ccc(C(C)(C)C)cc1)=C(C(C)=O)S2 | nt | -4 | nt | nt | 5
COc1ccc(CNC(=O)Cc2c(C)c3c(cc(C)c4c(C)c(C)oc43)oc2=O)cc1 | nt | 0 | -1 | nt | -1
CC(C)N(Cc1nccn1C)C(=O)c1cc(COc2ccc3ncccc3c2)on1 | -6 | 8 | -7 | 9 | 1
CCCCNc1c(-c2ccc(OC)c(SC3CCCCC3)c2)nc2cnccn12 | ? | 3 | 3 | -14 | 5
COc1ccccc1CNS(=O)(=O)c1cc(-c2cc(C)no2)ccc1C(C)C | ? | 18 | -38* | 2 | -6
COc1cccc(NC(=O)c2ccc3c(=O)n4nc(Nc5ccccc5OC)sc4nc3c2)c1 | nt | 3 | -6 | nt | -2
CC1=C(C(=O)Nc2ccccc2Br)C2(CCC(C)CC2)OC1=O (stereo not given) | nt | 1 | 4 | nt | -3
COc1ccc(CCNC(=O)C(C)n2c(=O)cc(-c3ccccc3)c3c(C)nn(C)c32)cc1OC (stereo not given) | nt | 0 | 3 | nt | -3
